Most compounds without a hit are left out; they make up all but 12% or so of the library.
FMDV inh – High Throughput Screening for Foot and Mouth Disease Virus Antivirals | FMDV antiviral cell-based qHTS | Potency, µM (titrated, usually from 57.9 µM), without a hit: at the highest dose activity change, negative = inhibition, actives largely listed as inhibitors | hit rate 1.2% among 410,000; calls by dose curve; tested in HEK293T cells; further: read-out not given here; potency means the concentration at half of the fitted maximal effect; on the % scale 0 is the no-effect control and ±100 the full control effect; nearly all actives have a fitted effect of over 45% in size
Sm TGR block – qHTS Assay for the Inhibitors of Schistosoma Mansoni Peroxiredoxins | Schistosoma mansoni thioredoxin glutathione reductase (TGR), Q962Y6 | purified TGR, DTNB reduction, TNB absorbance 405 nm | Potency, µM (titrated, usually from 114 µM), for inactives: top-dose activity change, negative = inhibition, usual class: inhibitors | hit rate 3% among 360,000 | AID 485364, 2010; active means well fitted inhibition curve with a large enough effect; inconclusive means small, poorly fitted or top-dose-only effect; inactive means no such curve, though single readings can be large or run the other way; further: potency means the concentration at half of the fitted maximal effect; on the % scale 0 is the no-effect control and ±100 the full control effect; nearly all actives have a fitted effect of over 60% in size
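First, TGR (20 nM dispensed) and NADPH were mixed with compound. Second, a 15 min room-temperature incubation followed. Third, further NADPH and then DTNB were added to start the reaction. Finally, TNB absorbance was monitored kinetically.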
CHX counter – Cycloheximide Counterscreen for Small Molecule Inhibitors of Shiga Toxin; cell reporter, cycloheximide protein synthesis inhibition counterscreen; max response, %; hit rate 12% among 300,000; AID 2314, 2010; in the data active means max response mostly above about 13%, no sharp cut-off; inactive means mostly below about 14%; further: read at 38.3 µM for the half of the compounds with a filed dose; 0% is about no effect
Shiga inhibitor – A qHTS for Small Molecule Inhibitors of Shiga Toxin; Vero cells, Shiga toxin protein synthesis inhibition reporter; inhibition, % at 38.7 µM; hit rate 9.2% among 290,000; AID 2315, 2010; in the data active means inhibition mostly above about 28%, no sharp cut-off; inactive means mostly below about 43%; further: 0% is about no effect
* = called active by the depositor; ? = inconclusive; · = not tested or not shown.

SMILES | FMDV inh | Sm TGR block | CHX counter | Shiga inhibitor
CCOC(=O)c1c(-c2ccc(OC)cc2)oc2ccc(OCc3ccccc3C)cc12 | 3% | 5% | · | ·
COc1ccc(-c2nn(-c3ccccc3)cc2/C=N/NC(=O)c2ccc3c(c2)OCO3)cc1 | · | 3% | 14 | 59
C/C(CC(=O)Nc1ccc(C)c(Cl)c1)=N\NC(=O)c1ccccn1 | 27% | -12% | 51* | 77*
COc1cc2c(cc1OC)-c1cc3nc4ccccc4nc3n1C(C)(C)C2 | -25% | · | · | ·
C/C(CC(=O)Nc1ccc(N(C)C)cc1)=N\NC(=O)c1ccccc1Cl | 19% | · | · | ·
CCc1nn(CC(=O)NCc2cccc(OC)c2OC)c(=O)c2cc3occc3n12 | -17% | 6% | · | ·
C/C(=N\NC(=O)c1nn(C)c(C)c1Br)c1ccc(NC(=O)C2CCCC2)cc1 | 32% | -13% | 41* | 107*
COC(=O)C(NC(=O)CCc1c(C)nc2c(-c3ccccc3)c(C)nn2c1C)C(C)C (stereo not drawn) | -19% | -14% | · | ·
COc1ccc(N(CC(=O)NCCc2ccc(C)cc2)S(=O)(=O)c2c(C)nn(C)c2C)cc1 | -15% | 1% | · | ·
C/C(=N\NC(=O)c1ccc(O)cc1)c1cccc(NC(=O)c2ccc(Cl)cc2)c1 | 2% | · | · | ·
Cc1cc2c(c(=O)o1)C(c1ccc([N+](=O)[O-])o1)C(C#N)=C(N)O2 (stereo not drawn) | -17% | 14µM* | 2 | -2
CC(=O)Nc1ccc(-c2ccnc(-c3ccc(NC(C)=O)cc3)n2)cc1 | -2% | 7% | -3 | 23
COc1ccc(-n2ncc(C(=O)N3CCN(C4CCCCC4)CC3)c2C2CCN(C(=O)OC(C)(C)C)CC2)cc1 | -11% | -15% | · | ·
CCC(Sc1nnc(C)n2c1cc1occc12)C(=O)Nc1ccccc1OC (stereo not drawn) | 0% | 11% | · | ·
O=C(NCc1ccc2c(c1)OCO2)NC12CC3CC(CC(C3)C1)C2 | -9% | 1% | 11 | -2
Cc1ccc(C)c(NC(=O)Nc2nnc(N(CC(C)C)CC(C)C)s2)c1 | -17% | -3% | · | ·
COc1cc(C(=O)COC(=O)c2ccc([N+](=O)[O-])o2)cc(OC)c1OC | -9% | · | · | ·
COc1ccccc1Nc1nnc(SCC(=O)Nc2nc(-c3ccc(F)cc3)cs2)s1 | -2% | -8% | 5 | -9
O=C(NC1CCCCC1)c1ccc(CSc2nc3cccnc3n2Cc2ccc(F)cc2)cc1 | ? | -4% | · | ·
Cc1ccc(C)c(N2CCN(C(=O)c3cccc(-n4c(C)nc5cccnc54)c3)CC2)c1 | 25µM* | -16% | · | ·
CC1C/C(=N\NC(=S)NCc2ccccc2)CC(C)(C)C1 (stereo not drawn) | -7% | -1% | -1 | 14
C=CC(=O)N1c2ccccc2Sc2ccc(NC(=O)OCC)cc21 | 13µM* | · | · | ·
COc1cccc(NC(=O)CSc2nccn2Cc2ccc3c(c2)OCO3)c1 | 5% | -1% | · | ·
Cc1ccccc1C(=O)Nc1cccc(-c2cn3ccccc3n2)c1 | ? | · | 21* | 42
COc1ccc(Nc2nnc(SCC(=O)/C=C3/N(C)c4ccccc4C3(C)C)s2)cc1 | 20µM* | -16% | -3 | 8
SMILES | FMDV inh | Sm TGR block | CHX counter | Shiga inhibitor
CSc1nc(C)c(Oc2ccccc2)c(=O)n1C | 2% | -1% | -2 | 2
Cc1ccccc1NC(=O)Nc1ccccn1 | 59% | 0% | 28* | ·
CC(NC(=O)[C@H](NC(=O)[C@@H]1Cc2ccccc2CN1)c1ccccc1)c1ccccc1 (stereo partly drawn) | -10% | 1% | 7 | 14
CC(C)OCCCn1c(-c2ccco2)nc2nc3ccccc3nc21 | -9% | 50µM* | 13* | 21
Oc1ccc(-c2nccc(-c3cccs3)n2)cc1 | 65% | -1% | 58* | 133*
Nc1ccc(-c2ncc(-c3ccccc3)o2)cc1 | ? | 13% | 1 | -6
CCCCC(=O)c1ccc(O)cc1O | -12% | · | · | ·
CCn1cc(Br)c(C(=O)Nc2ccc(Cl)c(Cl)c2)n1 | 29% | 7% | 21* | 35*
COC(=O)c1cc2sc(C)cc2n1CC(=O)Nc1ccc(C)c(C)c1 | 0% | -1% | · | ·
CCc1ccc(NC(=O)C(C)Sc2nc(-c3ccco3)c(C#N)c(=O)[nH]2)cc1 (stereo not drawn) | 19% | 40µM* | 4 | 4
COc1cccc(C(=O)Nc2cccc3ccccc23)c1 | 26% | 3% | 12 | 19
COc1ccc2[nH]cc(C(=O)CN(C)CCc3ccc(OC)c(OC)c3)c2c1 | -16% | 13µM* | -4 | -5
COc1ccc(OC)c(CCNC(=O)CN2C(=O)COc3ccc(S(=O)(=O)N4CCC(C)CC4)cc32)c1 | -2% | 4% | · | ·
CCOC(=O)c1c(NC(=O)C(C)N2CCN(C(=O)c3ccco3)CC2)sc2c1CCCC2 (stereo not drawn) | ? | -23% | 19* | 29
COC(=O)c1ccc(Sc2nnnn2-c2ccccc2)c([N+](=O)[O-])c1 | 20µM* | ? | 5 | -6
Oc1oc(-c2ccco2)nc1C=Nc1cccc(Cl)c1 | -2% | -17% | 27 | 48
COc1ccc(CCNC(=O)c2cccc([N+](=O)[O-])c2)cc1OC | -21% | · | · | ·
Nc1ncc(O)c(N)n1 | · | · | 2 | -4
COc1ccc(/C=C/C(=O)NCC2Cc3cc(Cl)cc(-c4ncccn4)c3O2)cc1 (stereo not drawn) | 0% | · | · | ·
Cc1c(C(=O)Nc2ccccc2F)cnn1-c1ccccc1 | 16% | -5% | 57* | 80*
Cc1cccc(NC(=O)C(NS(=O)(=O)c2ccc3c(c2)oc(=O)n3C)C(C)C)c1 (stereo not drawn) | 13% | 0% | · | ·
C[C@@H](CSc1ccc(Br)cc1)CN1CC[C@H](NC(=O)OCc2ccccc2)CCC1=O | 25µM* | · | · | ·
O=C(N/N=C/c1c[nH]c2ccccc12)C1COc2ccccc2O1 (stereo not drawn) | -25% | -8% | -4 | -9
COc1cccc(-c2ccc(SCC(=O)NC3CCCCC3)nn2)c1 | -13% | -4% | 20* | 14
CC(C)n1cnc2cc(NCc3ccccn3)ccc21 | 35% | -32% | 72* | 70*
SMILES | FMDV inh | Sm TGR block | CHX counter | Shiga inhibitor
CCc1ccccc1NC(=O)c1cc(S(=O)(=O)N2CCc3ccccc32)ccc1F | 0% | 9% | · | ·
NC(=NC(=O)c1ccc(Cl)cc1)N1N=CCC1c1ccccc1 (stereo not drawn) | ? | 6% | 1 | -4
C/C(=N\Nc1nc(C)cc(C)n1)c1ccc(C)o1 | 14% | 2% | 21* | 29
CCOc1ncccc1C(=O)Oc1ccc2c(c1)OCO2 | 2% | -17% | 9 | 33
CCc1cccc(C)c1NC(=O)C1CCCO1 (stereo not drawn) | 3% | -24% | -2 | 8
O=C(N/N=C/c1cccs1)c1ccc2ccccc2c1 | 89% | 2% | 54* | 109*
CN(C)C(=O)CSc1ncccc1-c1nc2ccccc2[nH]1 | 2% | -33% | 1 | -8

Screens (PubChem)
